Screening results deposited in PubChem BioAssay by National Center for Advancing Translational Sciences (NCATS).
NIH3T3 tox: cytotoxic compounds in NIH 3T3 cells | NIH 3T3 viability, CellTiter-Glo ATP luminescence, 48-72 h | Potency, µM (titrated, usually from 96.7 µM), inactives show at the highest dose activity change, negative = cytotoxicity, most hits filed as inhibitors | 94,000 tested, 4.3% active; also: nearly all actives have a fitted effect of over 55% in size
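Luminescent ATP readout (CellTiter-Glo, 10 min RT) after 48 or 72 hr compound exposure of NIH 3T3 cells seeded at 400 cells/well in 1536-well format; quantitative HTS.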
NPR1 antag: human Npr1 receptor antagonism; P16066; 76,000 tested, 1.6% active; HEK293 hNpr1 GloSensor cGMP, ANP-stimulated luminescence; Potency, µM (series often up to 46.3 µM), for inactives: at the top dose activity change, negative = inhibition, most hits filed as inhibitors; calls by dose curve; also: nearly all actives have a fitted effect of over 60% in size
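HEK293 cells stably expressing human Npr1 and cGMP GloSensor pGS-40F, loaded 2 h with 2% GloSensor reagent, given compound 30 min at room temperature. Luminescence read before and 20 min after 0.1 nM hNppA.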
Luciferase inh: inhibitors of firefly (Photinus pyralis) luciferase. P08659. 76,000 tested, 2.5% active. Potency, µM (highest dose often 115 µM), hits mostly inhibitors. AID 1347043. purified P. pyralis luciferase, luminescence, biochemical; also: nearly all actives have a fitted effect of over 65% in size
Target sequence (P08659 whole entry, looked up): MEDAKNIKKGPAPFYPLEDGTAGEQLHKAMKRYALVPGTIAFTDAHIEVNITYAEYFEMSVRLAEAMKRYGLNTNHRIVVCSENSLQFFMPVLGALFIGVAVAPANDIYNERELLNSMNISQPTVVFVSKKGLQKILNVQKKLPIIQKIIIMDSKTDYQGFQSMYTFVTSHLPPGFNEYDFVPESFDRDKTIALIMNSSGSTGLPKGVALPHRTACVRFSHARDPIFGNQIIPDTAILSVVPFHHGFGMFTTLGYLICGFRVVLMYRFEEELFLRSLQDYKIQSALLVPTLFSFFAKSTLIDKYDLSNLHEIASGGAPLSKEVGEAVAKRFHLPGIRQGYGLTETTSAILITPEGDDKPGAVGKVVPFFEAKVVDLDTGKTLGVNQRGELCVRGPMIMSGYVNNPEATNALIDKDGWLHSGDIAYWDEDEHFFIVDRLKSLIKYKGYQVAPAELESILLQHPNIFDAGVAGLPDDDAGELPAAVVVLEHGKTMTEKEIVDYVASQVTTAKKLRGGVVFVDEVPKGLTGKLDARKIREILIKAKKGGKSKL
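Inhibitors were tested against purified firefly luciferase in a biochemical, low-substrate format (both substrates at 10uM) and luminescence measured with a CCD imager.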
HEK293 tox: cytotoxic compounds in HEK 293 cells; HEK 293 viability, ATP luminescence (CellTiter-Glo), 48-72 h; AID 1345083; Potency, µM (titrated, usually from 115 µM), without a hit: at the top dose activity change, negative = cytotoxicity, actives largely listed as inhibitors; 94,000 tested, 6.6% active; also: nearly all actives have a fitted effect of over 60% in size
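Cells seeded first (HEK 293, 250 cells/well), then compound added by pintool. Incubation ran 48 or 72 hr at 37 degree Celsius. CellTiter-Glo was added and luminescence imaged after 10 min at room temperature.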
The depositor's hits bear a star; [ ] = remark or other dose. A selection: hits, their analogues and other compounds. The true share with any hit is near 11%. Unless noted, calls follow the shape of the dose curve; as a rule, active = well fitted curve in the direction sought with a large enough effect; inconclusive = small, poorly fitted or top-dose-only effect, or another doubt; inactive = no such curve, though single readings can be large; an effect the other way counts as inactive or inconclusive. % is scaled to controls: 0 for no effect and ±100 for the full control effect; potency is read from the fitted curve at half-maximal effect.

Results for Cc1ccccc1NC(=O)Cc1c[nH]c2ncc(-c3cnn(C)c3)cc12 ?
NIH3T3 tox: 22.4µM*; NPR1 antag: -0.4%[70.6 µM]; Luciferase inh: inactive; HEK293 tox: inconclusive

What do the screens show for `O=C(NCC1CCCCC1)c1ccc2c(c1)N(S(=O)(=O)c1ccccc1)CC2`?
NIH3T3 tox: 39.8µM*; NPR1 antag: -4.5%; Luciferase inh: inactive; HEK293 tox: inconclusive

How did COc1ccc(CN2CCC3(C2)C(=O)N(Cc2ccccc2)c2ccccc23)cc1 (centres undefined) do in these assays?
NIH3T3 tox: 35.5µM*; NPR1 antag: inconclusive; Luciferase inh: inactive; HEK293 tox: 39.8µM*

Results for CS(=O)(=O)N1CCC(Cc2ccc(C(=O)NCCc3ccccc3)cc2)CC1 ?
NIH3T3 tox: inconclusive; HEK293 tox: 11.2µM*

What do the screens show for `Cc1nc2ccc(C(=O)NCc3cccnc3Oc3ccccc3C)cc2[nH]1`?
NIH3T3 tox: 50.1µM*; NPR1 antag: -20.0%; Luciferase inh: inactive; HEK293 tox: inconclusive

How did N#Cc1ccc2nc([C@H]3CCN(Cc4ccc(F)c(F)c4)C3)[nH]c2c1 do in these assays?
NIH3T3 tox: 31.6µM*; NPR1 antag: -19.8%[70.6 µM]; Luciferase inh: inactive; HEK293 tox: inconclusive

How did CNC(=O)c1cc(C2CC2)nc2c1c(C1CCN(C(=O)Cc3ccccc3)CC1)nn2C do in these assays?
NIH3T3 tox: -20.8%; HEK293 tox: 89.1µM*

Results for COc1ccc(-c2nc3cc(C(=O)NCc4ccccc4F)ccc3o2)cn1 ?
NIH3T3 tox: -9.6%; HEK293 tox: -11.8%

How did CC[C@@]1(O)CCN(C(=O)c2cccc(-c3cccc(OC)c3)c2)C[C@H]1O do in these assays?
NIH3T3 tox: -0.7%; NPR1 antag: -1.1%; Luciferase inh: inactive; HEK293 tox: -20.6%

What do the screens show for `Cn1ncc2c(C(=O)NCC3CC3)cc(-c3cccc(C(F)(F)F)c3)nc21`?
NIH3T3 tox: -0.4%; HEK293 tox: inactive

Results for COC(=O)N(C)Cc1cccc(N2CCN(C(C)c3ccccc3)CC2)c1 (centres undefined) ?
NIH3T3 tox: inconclusive; HEK293 tox: 44.7µM*

Results for CC(=O)Nc1ccc(CN2CCN(c3cc(Cl)ncn3)C(=O)C2)cc1 ?
NIH3T3 tox: 35.5µM*; NPR1 antag: 22.2%; Luciferase inh: inactive; HEK293 tox: 10µM*

How did Nc1ncccc1CN1CCc2c(n(Cc3ccccc3)n(-c3ccccc3)c2=O)C1 do in these assays?
NIH3T3 tox: -25.4%[138 µM]; NPR1 antag: -13.7%[70.6 µM]; Luciferase inh: inactive; HEK293 tox: inconclusive

Results for O=C(Cc1ccc(Br)cc1)N1CCCN(C(=O)C2CC2)c2ccccc21 ?
NIH3T3 tox: inconclusive; NPR1 antag: -2.0%; Luciferase inh: inactive; HEK293 tox: inconclusive

What do the screens show for `COCC(=O)Nc1ccc(-c2noc([C@@H]3CCCN3Cc3cc4ccccc4o3)n2)cn1`?
NIH3T3 tox: inconclusive; NPR1 antag: -3.3%[70.6 µM]; Luciferase inh: inactive; HEK293 tox: 70.8µM*

How did Cn1ccnc1CN1C(=O)CO[C@H](c2ccc(NC(=O)c3ccc(C(F)(F)F)cc3)cc2)[C@H]1CO do in these assays?
NIH3T3 tox: -25.2%; NPR1 antag: 13.6%; Luciferase inh: 35.5µM*; HEK293 tox: -25.7%

Results for Cn1nccc1CN1CCCC2(CC(c3cccc(C(F)(F)F)c3)=NO2)C1 (centres undefined) ?
NIH3T3 tox: -26.2%; NPR1 antag: 0.0%; Luciferase inh: inactive; HEK293 tox: 44.7µM*

What do the screens show for `CC1=C[C@@H](CNC(=O)CCC(=O)O)[C@H](C(C)C)C[C@H]1Cc1nc2ccc(Cl)cc2[nH]1`?
NIH3T3 tox: -24.7%[174 µM]; NPR1 antag: 1.0%[70.6 µM]; Luciferase inh: inactive; HEK293 tox: -23.0%[172 µM]

What do the screens show for `CCN(CC)C(=O)c1coc(COc2ccc3c(c2)C(c2ccc(C)cc2)N(C(=O)C2CC2)CC3)n1` (centres undefined)?
NIH3T3 tox: inconclusive; NPR1 antag: -25.3%; Luciferase inh: inactive; HEK293 tox: 10µM*

What do the screens show for `c1csc(-c2nc3nccc(-c4ccncc4)n3n2)c1`?
NIH3T3 tox: -14.5%; NPR1 antag: 3.4%; Luciferase inh: inactive; HEK293 tox: -4.0%

What do the screens show for `O=[S+]1([O-])NCC2(CCCN(Cc3cccc(C(F)(F)F)c3)C2)Oc2ncccc21` (centres undefined)?
NIH3T3 tox: -27.5%; HEK293 tox: inconclusive

What do the screens show for `COc1ccc(Cn2c(=O)c(C(=O)N3CCCC3)nc3cccnc32)cc1`?
NIH3T3 tox: -17.1%; HEK293 tox: -20.6%

Results for CNC(=O)c1ccc(NC(=O)c2nc(C(O)c3ccccc3F)oc2C)cc1 (centres undefined) ?
NIH3T3 tox: -32.6%[138 µM]; NPR1 antag: -1.2%[70.6 µM]; Luciferase inh: inactive; HEK293 tox: inconclusive

Results for O=C(C1CCCN([S+](=O)([O-])c2cccc(C(F)(F)F)c2)C1)N1CCCC(c2nc3ccncc3[nH]2)C1 (centres undefined) ?
NIH3T3 tox: inconclusive; HEK293 tox: 44.7µM*

Results for Cc1ccc(C2Cn3nnc(C(=O)N4CCN(C(=O)Cc5cccs5)CC4)c3CO2)cc1 (centres undefined) ?
NIH3T3 tox: -22.1%; NPR1 antag: -22.8%; Luciferase inh: inactive; HEK293 tox: inconclusive

How did CCc1cccc(NC(=O)c2ccc3c(c2)N(C)C2CCCN2C3=O)c1 (centres undefined) do in these assays?
NIH3T3 tox: inconclusive; NPR1 antag: 0.0%; Luciferase inh: 25.1µM*; HEK293 tox: inconclusive

How did Clc1cccc(-c2cnc3n2C[C@H](CNCc2ccccc2)OC3)c1 do in these assays?
NIH3T3 tox: 79.4µM*; NPR1 antag: -3.7%[70.6 µM]; Luciferase inh: inactive; HEK293 tox: inconclusive

How did Cc1noc(C)c1-c1cc2c(cc(C)n2C)c(-c2ccnn2C)n1 do in these assays?
NIH3T3 tox: inconclusive; NPR1 antag: -4.8%[70.6 µM]; Luciferase inh: inactive; HEK293 tox: inconclusive

How did CC1(c2ccccc2)N(Cc2ccc(O)cc2)C(=O)OC12CCN(C(=O)c1cccnc1)CC2 (centres undefined) do in these assays?
NIH3T3 tox: 31.6µM*; NPR1 antag: 3.4%; Luciferase inh: inactive; HEK293 tox: inactive

Results for Clc1cccc(-c2cnc([C@@H]3COCCN3Cc3c[nH]c4ccccc34)[nH]2)c1 ?
NIH3T3 tox: inconclusive; NPR1 antag: inconclusive; Luciferase inh: inactive; HEK293 tox: inconclusive

What do the screens show for `CC(C)(C)c1ccc(-c2cc(C[C@H]3CNCC[C@H]3CC(=O)Nc3nccs3)no2)cc1`?
NIH3T3 tox: 8.91µM*; NPR1 antag: 1.9%; Luciferase inh: inactive; HEK293 tox: inconclusive

Results for COc1ccc(Cn2c3c(c(=O)n2Cc2ccccc2)CCN(C(=O)Cc2cccc(Cl)c2)C3)cc1 ?
NIH3T3 tox: inconclusive; NPR1 antag: -6.8%; Luciferase inh: inactive; HEK293 tox: inconclusive

What do the screens show for `c1coc(CN2CCc3c(sc4ncnc(N5CCOCC5)c34)C2)c1`?
NIH3T3 tox: inconclusive; NPR1 antag: -0.6%; Luciferase inh: inactive; HEK293 tox: inconclusive
